Experimental data taken from the supplement of paper PMC10849652.
Of roughly 7,900 targets only a part is listed; those with a hit were picked by preference. About 0.6% of all pairs of compound and target were hits.

Assays:
Experiment in all cases: log2 fold change, soluble protein after heating vs DMSO (PISA); higher = thermal stabilisation; K562 cells, 10 uM, 30 min; active = over 0.2 and 3.5 SD of the protein, either way, in both replicates (recomputed)
[1] = compound: C#Cc1cccc(Nc2ncnc3cc(OCCOC)c(OCCOC)cc23)c1 [erlotinib]
Outline: (§1)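 K562 cells (2×10^6 cells/mL) were treated with 10 μM compound for 30 min, and aliquots were heated for 3 min over 48°C-58°C. Pooled aliquots were extracted in PBS with 0.5% NP-40 at 4°C, and the supernatant after 21,000xg for 90 min was measured by TMTpro 16plex LC-MS/MS with channel sums equalised. Reported thermal stability, relative to control samples and from duplicates, is a log2 fold change.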

[2] = compound: C/C(=N\NC(=O)C1=CC(=CC=C1)S(=O)(=O)N2CCOCC2)/C3=C(C=CC(=C3)Cl)O
Outline: as §1

[3] = compound: C1=CC(=C(C=C1Cl)C2=NC3=NC=CN=C3C(=N2)NC4=CC=NC=C4)F
Outline: as §1

[4] = compound: C1=CC(=CC=C1C2=NC3=C(N2)C=C(C=C3)C(=O)N)OC4=CC=C(C=C4)Cl
Outline: as §1

[5] = compound: C1=CC2=C(C=CC(=C2)/C=C\3/C(=O)NC(=NCC4=CC=CS4)S3)N=C1
Outline: as §1

[6] = compound: C1=CC2=NC=CN=C2C=C1/C=C/3\C(=O)NC(=O)S3
Outline: as §1

[7] = compound: C1=CC=C(C=C1)C2=NC(=C(N2)C3=CC=NC=C3)C4=CC(=C(C=C4)Cl)O
Outline: as §1

[8] = compound: C1=CC=C2C(=C1)C3=NNC4=CC=CC(=C43)C2=O
Outline: as §1

[9] = compound: C1CCN(C1)C(=O)NC2=CC=CC(=C2)NC3=NC=C(C(=N3)NCCC4=CN=CN4)Br
Outline: as §1

[10] = compound: C1CN(CCC1(CC2=CC=C(C=C2)Cl)N)C3=NC=NC4=C3C=CN4
Outline: as §1

Measured: log2 fold change

EDC3 (UniProt Q96F86)
Sequence of UniProt Q96F86 (Q96F86 whole entry, looked up): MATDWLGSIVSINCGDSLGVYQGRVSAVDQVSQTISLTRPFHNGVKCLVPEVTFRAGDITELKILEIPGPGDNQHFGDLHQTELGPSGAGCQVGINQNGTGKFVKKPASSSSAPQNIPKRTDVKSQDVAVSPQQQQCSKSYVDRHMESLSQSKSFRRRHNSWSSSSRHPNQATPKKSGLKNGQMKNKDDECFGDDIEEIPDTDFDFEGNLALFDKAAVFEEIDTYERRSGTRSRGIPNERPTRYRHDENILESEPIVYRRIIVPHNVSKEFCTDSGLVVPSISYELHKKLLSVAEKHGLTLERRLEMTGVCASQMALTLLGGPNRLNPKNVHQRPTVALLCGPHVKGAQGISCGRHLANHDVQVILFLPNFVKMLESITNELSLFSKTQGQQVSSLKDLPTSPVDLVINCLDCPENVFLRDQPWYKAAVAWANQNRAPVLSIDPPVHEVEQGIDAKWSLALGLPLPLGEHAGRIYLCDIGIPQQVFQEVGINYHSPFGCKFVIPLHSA
active: [10] -0.376
inactive: [1] -0.023 | [2] 0.156 | [3] 0.009 | [4] 0.043 | [5] -0.007 | [6] -0.227 | [7] -0.024 | [8] -0.057 | [9] -0.195

EEF1D isoform 2 (UniProt P29692)
Sequence of UniProt P29692 (P29692 whole entry, looked up): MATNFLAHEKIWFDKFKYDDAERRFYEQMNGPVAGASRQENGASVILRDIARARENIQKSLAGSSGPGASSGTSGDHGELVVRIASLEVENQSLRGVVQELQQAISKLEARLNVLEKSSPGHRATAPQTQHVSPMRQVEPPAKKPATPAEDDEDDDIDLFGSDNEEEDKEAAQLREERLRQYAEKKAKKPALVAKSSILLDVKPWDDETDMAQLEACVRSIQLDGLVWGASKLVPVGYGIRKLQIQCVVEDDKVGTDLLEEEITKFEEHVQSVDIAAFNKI
inactive: [1] 0 | [2] 0.031 | [3] 0.016 | [4] -0.028 | [5] 0.025 | [6] 0.02 | [7] -0.03 | [8] 0.021 | [9] 0.048 | [10] -0.055

DDX39A (UniProt O00148)
Sequence of UniProt O00148 (O00148 whole entry, looked up): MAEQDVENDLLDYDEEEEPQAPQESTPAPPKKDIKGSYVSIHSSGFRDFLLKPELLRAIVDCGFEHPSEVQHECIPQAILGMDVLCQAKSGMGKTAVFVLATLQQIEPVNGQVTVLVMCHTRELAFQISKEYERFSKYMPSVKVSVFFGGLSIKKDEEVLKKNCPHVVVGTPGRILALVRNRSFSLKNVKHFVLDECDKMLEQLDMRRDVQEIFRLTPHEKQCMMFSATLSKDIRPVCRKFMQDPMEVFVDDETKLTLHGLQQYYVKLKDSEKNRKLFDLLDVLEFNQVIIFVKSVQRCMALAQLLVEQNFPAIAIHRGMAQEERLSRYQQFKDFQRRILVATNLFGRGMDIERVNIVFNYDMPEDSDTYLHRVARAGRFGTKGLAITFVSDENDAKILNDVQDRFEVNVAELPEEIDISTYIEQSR
inactive: [1] 0.038 | [2] 0.027 | [3] 0.031 | [4] -0.03 | [5] -0.026 | [6] -0.068 | [7] -0.026 | [8] -0.059 | [9] -0.007 | [10] -0.019

EIF2AK3 (UniProt Q9NZJ5)
Sequence of UniProt Q9NZJ5 (Q9NZJ5 whole entry, looked up): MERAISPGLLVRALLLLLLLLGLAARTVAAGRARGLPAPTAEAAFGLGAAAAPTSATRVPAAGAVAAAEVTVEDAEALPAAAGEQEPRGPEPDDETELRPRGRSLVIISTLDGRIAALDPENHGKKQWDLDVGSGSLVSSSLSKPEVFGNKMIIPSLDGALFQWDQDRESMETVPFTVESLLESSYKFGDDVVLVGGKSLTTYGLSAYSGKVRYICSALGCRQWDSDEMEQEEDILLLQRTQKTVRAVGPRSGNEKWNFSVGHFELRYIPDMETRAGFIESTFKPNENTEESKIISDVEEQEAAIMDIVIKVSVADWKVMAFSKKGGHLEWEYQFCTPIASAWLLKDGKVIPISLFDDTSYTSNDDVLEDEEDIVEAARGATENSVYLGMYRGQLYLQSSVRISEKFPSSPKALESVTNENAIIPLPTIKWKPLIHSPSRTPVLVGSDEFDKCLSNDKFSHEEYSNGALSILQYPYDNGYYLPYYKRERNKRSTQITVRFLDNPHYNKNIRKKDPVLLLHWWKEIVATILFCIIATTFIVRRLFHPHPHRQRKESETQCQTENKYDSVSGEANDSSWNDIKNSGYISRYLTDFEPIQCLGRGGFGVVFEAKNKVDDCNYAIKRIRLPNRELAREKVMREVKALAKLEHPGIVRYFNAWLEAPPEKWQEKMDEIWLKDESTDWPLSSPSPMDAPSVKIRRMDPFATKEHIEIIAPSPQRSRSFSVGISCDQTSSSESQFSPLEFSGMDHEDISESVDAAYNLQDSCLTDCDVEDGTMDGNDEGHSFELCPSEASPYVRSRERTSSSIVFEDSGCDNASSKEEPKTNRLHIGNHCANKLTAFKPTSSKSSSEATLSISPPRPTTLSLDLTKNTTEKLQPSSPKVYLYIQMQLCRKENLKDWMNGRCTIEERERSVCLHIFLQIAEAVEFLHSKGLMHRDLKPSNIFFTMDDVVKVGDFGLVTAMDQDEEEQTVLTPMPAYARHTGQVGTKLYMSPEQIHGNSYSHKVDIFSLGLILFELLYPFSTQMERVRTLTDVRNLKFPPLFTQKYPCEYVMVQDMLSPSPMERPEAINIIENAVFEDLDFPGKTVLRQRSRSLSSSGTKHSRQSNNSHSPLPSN
inactive: [1] 0.056 | [2] 0.022 | [3] 0.091 | [4] -0.222 | [5] 0.421 | [6] -0.311 | [8] -0.016 | [9] 0.148 | [10] 0.075

DTWD2 (UniProt Q8NBA8)
Sequence of UniProt Q8NBA8 (Q8NBA8 whole entry, looked up): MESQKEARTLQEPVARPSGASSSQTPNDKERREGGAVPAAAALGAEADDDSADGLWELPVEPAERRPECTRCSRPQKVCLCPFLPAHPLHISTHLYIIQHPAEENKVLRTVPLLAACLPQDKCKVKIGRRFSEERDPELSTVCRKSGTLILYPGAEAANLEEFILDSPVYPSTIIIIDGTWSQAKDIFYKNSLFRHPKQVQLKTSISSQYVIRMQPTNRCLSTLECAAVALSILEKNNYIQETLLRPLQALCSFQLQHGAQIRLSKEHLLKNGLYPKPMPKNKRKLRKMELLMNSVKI
inactive: [1] 0.017 | [2] 0.018 | [3] 0.014 | [4] -0.095 | [5] -0.124 | [6] 0.072 | [7] 0.065 | [8] 0.033 | [9] 0.066 | [10] -0.02

EXOC2 (UniProt Q96KP1)
Sequence of UniProt Q96KP1 (Q96KP1 whole entry, looked up): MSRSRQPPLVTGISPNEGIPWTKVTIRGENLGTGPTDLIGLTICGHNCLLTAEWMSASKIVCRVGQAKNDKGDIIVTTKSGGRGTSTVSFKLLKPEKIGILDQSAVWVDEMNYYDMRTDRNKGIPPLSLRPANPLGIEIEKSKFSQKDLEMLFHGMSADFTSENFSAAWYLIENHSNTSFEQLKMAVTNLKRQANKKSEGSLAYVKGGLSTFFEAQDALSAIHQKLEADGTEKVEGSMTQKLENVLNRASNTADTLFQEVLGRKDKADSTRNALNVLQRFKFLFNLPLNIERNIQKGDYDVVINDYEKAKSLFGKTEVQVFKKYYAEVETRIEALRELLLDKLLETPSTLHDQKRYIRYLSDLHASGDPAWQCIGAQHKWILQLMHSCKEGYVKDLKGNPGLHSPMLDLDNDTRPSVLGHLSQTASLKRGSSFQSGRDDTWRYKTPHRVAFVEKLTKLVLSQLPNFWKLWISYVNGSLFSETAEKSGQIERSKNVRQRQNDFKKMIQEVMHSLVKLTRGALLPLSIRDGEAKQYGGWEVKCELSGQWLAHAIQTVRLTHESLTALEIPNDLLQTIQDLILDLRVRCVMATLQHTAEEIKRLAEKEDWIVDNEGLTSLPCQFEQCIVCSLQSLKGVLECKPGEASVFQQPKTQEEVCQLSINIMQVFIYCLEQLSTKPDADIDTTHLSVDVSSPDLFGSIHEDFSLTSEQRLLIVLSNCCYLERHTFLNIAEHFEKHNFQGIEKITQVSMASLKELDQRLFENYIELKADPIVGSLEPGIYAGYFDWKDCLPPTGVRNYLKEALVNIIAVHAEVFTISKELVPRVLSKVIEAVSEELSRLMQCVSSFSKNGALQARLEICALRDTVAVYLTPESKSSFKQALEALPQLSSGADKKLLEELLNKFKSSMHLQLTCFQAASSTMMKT
inactive: [1] 0.07 | [2] 0.083 | [3] -0.027 | [4] -0.045 | [5] 0.05 | [6] 0.006 | [7] -0.013 | [8] 0.054 | [9] -0.014 | [10] -0.119
